The values that follow come from PubChem BioAssay.

Experiment [1] addresses Cell division control protein 42 homolog (Homo sapiens) (UniProt P60953). The experiment is described as follows: inhibition of fluorescent GTP binding to constitutively active Cdc42 – biochemical, multiplex bead flow cytometry, Bodipy-FL-GTP, dose response (AID 1333;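 active = fitted half-maximal concentration within the tested dose range, moderate curve steepness, a statistically real signal drop, and little compound fluorescence or tag-binding interference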).
Experiment [2] shares this target. The experiment is described as follows: inhibition of fluorescent GTP binding to wildtype Cdc42 – biochemical, multiplex bead flow cytometry, Bodipy-FL-GTP, dose response (AID 1334;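 active = fitted half-maximal concentration within the tested range, moderate curve steepness, significant signal drop, and little compound fluorescence or bead-linkage interference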). As to conditions: bead-based flow cytometry, Bodipy-FL-GTP binding to GST-Cdc42; at 100 µM (top of the series) unless noted. For orientation: Flow cytometry measures light scatter and fluorescence of single cells or particles in a stream.

For experiment [3], the target named is GTPase HRas (Homo sapiens) (UniProt P01112). The experiment is described as follows: Ras wt fluorescent GTP loading blockade – biochemical, wildtype, multiplex bead flow cytometry, dose response (AID 1335;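 active = fitted half-maximal concentration within 10 nM to 100 µM, steepness 0.5 to 2, significant signal drop, low assay interference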). As to conditions: bead-based flow cytometry, Bodipy-GTP binding to GST-Ras; at 100 µM (top of the series) unless noted.
Sequence of GTPase HRas (Homo sapiens) (P01112 whole entry, looked up): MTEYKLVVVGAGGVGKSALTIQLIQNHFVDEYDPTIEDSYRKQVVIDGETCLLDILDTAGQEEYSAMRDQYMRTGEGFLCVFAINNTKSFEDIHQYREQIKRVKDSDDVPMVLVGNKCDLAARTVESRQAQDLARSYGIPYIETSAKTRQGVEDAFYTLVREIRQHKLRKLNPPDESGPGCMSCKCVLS
Experiment [4] deals with Ras-related protein Rab-7a (dog), GTP binding. Nature of the experiment: blockers of fluorescent GTP binding to Rab7 – biochemical, wildtype, multiplex bead flow cytometry, dose response (AID 1336; call rule not given here).
Experiment [5] deals with Ras-related C3 botulinum toxin substrate 1 (Homo sapiens) (UniProt P63000). Nature of the experiment: inhibition of wildtype Rac1 nucleotide loading – biochemical, multiplex bead flow cytometry, dose response (AID 1340). Conditions: GST-Rac1 beads, Bodipy-FL-GTP binding; at 100 µM (top of the series) unless noted.
In experiment [6] the target is GTPase HRas (Homo sapiens) (UniProt P01112). Nature of the experiment: blockade of GTP loading onto mutant Ras – biochemical, activated mutant, multiplex bead flow cytometry, dose response (AID 1341;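 active = dose-response curve with midpoint inside the tested range, moderate steepness, significant amplitude and little compound fluorescence or bead-attachment interference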;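 also: GST-tagged constitutively activated Ras mutant immobilized on beads and multiplexed with other GTPases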).

Each structure is given as a SMILES string. For part of these data: Results with a measured potency or affinity are listed apart. Active and inactive are the calls of the source.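 The calls were made as follows, unless noted: active = dose curve with midpoint inside tested range, moderate steepness, plateau gap beyond fit error, low compound glow and bead-link interference; inactive = the rest.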

Sequence of Cell division control protein 42 homolog (Homo sapiens) (P60953 whole entry, looked up): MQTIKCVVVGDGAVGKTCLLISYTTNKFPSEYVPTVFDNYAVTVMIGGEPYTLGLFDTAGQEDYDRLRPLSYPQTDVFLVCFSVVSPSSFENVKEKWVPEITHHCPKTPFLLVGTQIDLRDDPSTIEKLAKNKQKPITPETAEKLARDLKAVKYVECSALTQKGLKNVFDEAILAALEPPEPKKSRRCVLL

Consider `CCOc1cc(/C=N/NC(=O)C(C)Sc2ccccc2)ccc1O` (stereo not given), for which the compound was called inactive in experiment [1], in experiment [4] and in experiment [6]. Also, in experiment [2], the fluorescence, percent of control (lower = inhibition) was 31.8%. For the same compound, the GTP binding, percent of control in experiment [3] stood at 73.5%. In experiment [5], this compound gave a GTP binding signal, raw median fluorescence (lower = inhibition) (MCF (arbitrary fluorescence units)) of 165.

As to `N#C/C(=C/c1ccc(-c2cc(C(=O)O)cc(C(=O)O)c2)o1)c1nc2ccccc2s1`, the outcome in experiment [1], in experiment [4] and in experiment [6] was inactive. This compound also gave a fluorescence, percent of control (lower = inhibition) in experiment [2] of 27%. In experiment [3], the GTP binding, percent of control worked out at 66.4%. The same compound returned a GTP binding signal, raw median fluorescence (lower = inhibition) (MCF (arbitrary fluorescence units)) in experiment [5] of 110.

Consider `CC(C)CCNC(=O)CN(CCCN1CCOCC1)C(=O)Cn1nnc(-c2ccc(F)cc2)n1`, for which the compound was classed as inactive in experiment [1], in experiment [4] and in experiment [6]. This compound also displayed a fluorescence, percent of control (lower = inhibition) in experiment [2] of 98.9%. Besides, in experiment [3], the GTP binding, percent of control was 180%. For the same compound, the GTP binding signal, raw median fluorescence (lower = inhibition) (MCF (arbitrary fluorescence units)) in experiment [5] came out at 184.

As for `COc1ccccc1OCCn1cc(C(=O)O)c2c(Cl)cccc21`, the outcome in experiment [1], in experiment [4] and in experiment [6] was inactive. Also, in experiment [2], the fluorescence, percent of control (lower = inhibition) stood at 48.6%. This compound came in with a GTP binding, percent of control in experiment [3] of 191%. The same compound registered a GTP binding signal, raw median fluorescence (lower = inhibition) (MCF (arbitrary fluorescence units)) in experiment [5] of 52.

For `COC(=O)c1ccc(COc2ccccc2/C=N/Nc2cccc(C(=O)O)c2)cc1`, the result in experiment [1], in experiment [4] and in experiment [6] was inactive. The fluorescence, percent of control (lower = inhibition) in experiment [2] came to 52.1%. In experiment [3], this compound returned a GTP binding, percent of control of 100%. In experiment [5], this compound gave a GTP binding signal, raw median fluorescence (lower = inhibition) (MCF (arbitrary fluorescence units)) of 274.

`Nc1nn2c(-c3ccccc3)cc(=O)[nH]c2c1N=Nc1ccc(O)cc1`: the compound was called inactive in experiment [1], in experiment [4] and in experiment [6]. This compound returned a fluorescence, percent of control (lower = inhibition) in experiment [2] of 33.3%. In experiment [3], the GTP binding, percent of control was determined as 75.4%. The GTP binding signal, raw median fluorescence (lower = inhibition) (MCF (arbitrary fluorescence units)) in experiment [5] came out at 188.

For the compound `O=C(O)c1cc(-c2ccc(/C=C3\NC(=O)N(c4ccc(Cl)cc4)C3=O)o2)ccc1Cl`, the call in experiment [1], in experiment [4] and in experiment [6] was inactive. In addition, the fluorescence, percent of control (lower = inhibition) in experiment [2] was found to be 25.6%. In experiment [3], this compound yielded a GTP binding, percent of control of 66.3%. In experiment [5], the GTP binding signal, raw median fluorescence (lower = inhibition) (MCF (arbitrary fluorescence units)) was 160.

Consider `Cc1ccccc1COc1cccc(C)c1C(=O)O`, for which the compound was called inactive in experiment [1], in experiment [4] and in experiment [6]. The compound also yielded a fluorescence, percent of control (lower = inhibition) in experiment [2] of 58%. The compound further yielded a GTP binding, percent of control in experiment [3] of 200%. In experiment [5], this compound returned a GTP binding signal, raw median fluorescence (lower = inhibition) (MCF (arbitrary fluorescence units)) of 56.1.

With `COc1ccc(/C=C2\SC(=S)N(CCCC(=O)NNC(=O)c3ccccc3O)C2=O)cc1`, the call in experiment [1], in experiment [4] and in experiment [6] was inactive. This compound showed a fluorescence, percent of control (lower = inhibition) in experiment [2] of 32.8%. This compound registered a GTP binding, percent of control in experiment [3] of 73.5%. Also, in experiment [5], the GTP binding signal, raw median fluorescence (lower = inhibition) (MCF (arbitrary fluorescence units)) came out at 203.

With `Cc1ccc(O)c(C(=O)c2cnn(C(=O)Cc3csc(C)n3)c2)c1`, the result in experiment [1], in experiment [4] and in experiment [6] was inactive. For the same compound, the fluorescence, percent of control (lower = inhibition) in experiment [2] is 37%. The compound further yielded a GTP binding, percent of control in experiment [3] of 86.3%. Moreover, the GTP binding signal, raw median fluorescence (lower = inhibition) (MCF (arbitrary fluorescence units)) in experiment [5] is 242.

In the case of `Cc1cc(C(F)F)n2nc(C(=O)Nc3ccc(S(=O)(=O)NC45CC6CC(CC(C6)C4)C5)cc3)nc2n1`, the call in experiment [1], in experiment [4] and in experiment [6] was inactive. Besides, the fluorescence, percent of control (lower = inhibition) in experiment [2] was 35%. The compound also yielded a GTP binding, percent of control in experiment [3] of 82.9%. This compound had a GTP binding signal, raw median fluorescence (lower = inhibition) (MCF (arbitrary fluorescence units)) in experiment [5] of 254.

On to `CCOC(=O)c1c(NC(=O)/C=C/c2ccc3c(c2)OCO3)sc(C)c1CC`, for which the call in experiment [1], in experiment [4] and in experiment [6] was inactive. In experiment [2], this compound returned a fluorescence, percent of control (lower = inhibition) of 30.9%. This compound also had a GTP binding, percent of control in experiment [3] of 75.9%. This compound also gave a GTP binding signal, raw median fluorescence (lower = inhibition) (MCF (arbitrary fluorescence units)) in experiment [5] of 256.

Consider `Cc1cc(-c2n[nH]c(=S)n2/N=C/c2cc([N+](=O)[O-])ccc2Cl)n[nH]1`, for which the call in experiment [1], in experiment [4] and in experiment [6] was inactive. In addition, the fluorescence, percent of control (lower = inhibition) in experiment [2] turned out to be 40.4%. The compound further returned a GTP binding, percent of control in experiment [3] of 54.8%. For the same compound, in experiment [5], the GTP binding signal, raw median fluorescence (lower = inhibition) (MCF (arbitrary fluorescence units)) was 105.

For `O=c1c2ccccc2nc2c3ccccc3c(NCc3cccnc3)nn12`, the compound was called inactive in experiment [1], in experiment [4] and in experiment [6]. Also, the fluorescence, percent of control (lower = inhibition) in experiment [2] is 27.9%. In experiment [3], this compound had a GTP binding, percent of control of 71.5%. The compound also came in with a GTP binding signal, raw median fluorescence (lower = inhibition) (MCF (arbitrary fluorescence units)) in experiment [5] of 157.

Take `Cc1cccc(C)c1CNc1ncccc1C(=O)O`: the call in experiment [1], in experiment [4] and in experiment [6] was inactive. The same compound showed a fluorescence, percent of control (lower = inhibition) in experiment [2] of 59%. In addition, the GTP binding, percent of control in experiment [3] turned out to be 215%. In experiment [5], the GTP binding signal, raw median fluorescence (lower = inhibition) (MCF (arbitrary fluorescence units)) is 56.4.
